TEAD-YAP inh: TEAD-YAP interaction inhibition, primary screen, TEAD-YAP interaction inhibitor project, luminescence, HEK-TIYL cells | inhibition, % at 9.12 µM | AID 1259422, 2018 | actives 1.4% (n = 640,000) | TEAD-Gal4/YAP UAS-luciferase luminescence; in the data active means inhibition above about 32%;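 further: 0% = median of test compound wells and 100% = reference inhibitor wells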
GPR151 activ: activators of human GPR151, primary screen, cell-based, PathHunter beta-arrestin, luminescence. G-protein coupled receptor 151 (Homo sapiens), Q8TDV0. PathHunter beta-arrestin GPR151 cells. activation, % at 11.2 µM. actives 1% (n = 650,000); in the data active means activation above about 4.9%;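 further: 0% = median of compound wells and 100% = cells with positive control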
FBW7 act: FBW7 E3 ligase activators, primary screen, biochemical, AlphaScreen, human; F-box/WD repeat-containing protein 7 (Homo sapiens), Q969H0; AlphaScreen FBW7–phospho-cyclin E peptide binding, activator screen; normalized activity (activation), % at 26.1 µM; actives 0.13% (n = 650,000); in the data active means normalized activity above about 1.9%;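 further: purified mutant Fbw7 with reduced substrate affinity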
MITF primary: MITF inhibitors, primary screen, biochemical, AlphaScreen, human; Microphthalmia-associated transcription factor (Homo sapiens), O75030; AlphaScreen MITF homodimerization, bead proximity signal; actives 0.91% (n = 650,000); inhibition, % at 2.6 µM; AID 1259374, 2018; in the data active means inhibition above about 50%;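 further: 0% = vehicle wells with protein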
Target sequence (O75030 whole entry, looked up): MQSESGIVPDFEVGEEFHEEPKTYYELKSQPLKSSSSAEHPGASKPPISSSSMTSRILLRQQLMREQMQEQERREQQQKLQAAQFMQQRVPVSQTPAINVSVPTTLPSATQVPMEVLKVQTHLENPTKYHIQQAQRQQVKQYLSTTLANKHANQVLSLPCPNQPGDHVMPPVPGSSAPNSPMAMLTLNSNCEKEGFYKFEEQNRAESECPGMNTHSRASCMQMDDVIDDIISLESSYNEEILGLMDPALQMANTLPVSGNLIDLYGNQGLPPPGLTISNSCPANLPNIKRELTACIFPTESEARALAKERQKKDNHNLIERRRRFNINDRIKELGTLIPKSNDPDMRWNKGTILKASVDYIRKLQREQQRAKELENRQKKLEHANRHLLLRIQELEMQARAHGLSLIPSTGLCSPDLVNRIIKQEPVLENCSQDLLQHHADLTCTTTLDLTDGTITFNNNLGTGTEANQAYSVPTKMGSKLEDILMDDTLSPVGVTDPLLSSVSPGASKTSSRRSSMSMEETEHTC
GPR151 confirm: GPR151 activators, triplicate retest, confirmation, cell-based, PathHunter beta-arrestin, luminescence; AID 1508609, 2020; 6,700 tested, under 10 active; GPR151 PathHunter beta-arrestin cells, 90 min; % of EA-reagent control over plate median; activation, % at 11.2 µM; shares compounds with GPR151 activ;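 active means mean percent activation across replicates above the confirmation screen cutoff of 4.91%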
GPR119 counter: GPR119 activators in beta-arrestin cells, counter-screen for GPR151 activator project, cell-based, PathHunter beta-arrestin, luminescence, triplicate | AID 1508611, 2020 | 90 min; 0 = compound-well median, 100 = enzyme-acceptor control | actives 0.3% (n = 6,700) | activation, % at 11.2 µM | shares compounds with GPR151 activ;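 active means mean percent activation in the counterscreen above 29.09%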;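 further: counterscreen on off-target GPR119 to flag nonselective hits from the GPR151 activator screen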
* = called active by the depositor; x = no result shown. Compounds with a hit are over-represented: about 3.5% of the library has one in this group of screens.

SMILES | TEAD-YAP inh | GPR151 activ | FBW7 act | MITF primary | GPR151 confirm | GPR119 counter
COc1ccc(-c2cc(-c3ccccc3)nc(SCC(=O)c3ccc(-c4ccccc4)cc3)c2C#N)cc1 | -6.2 | 0.5 | -0.2 | 8.1 | x | x
CC(=O)c1ccc(N2CCN(Cc3ccoc3)CC2)cc1 | -16.8 | 5.9* | -0.2 | 20.3 | -0.8 | -6.7
CSC1=C(C#N)C(c2ccc3c(c2)OCO3)CC(=O)N1 (stereo not drawn) | -1.6 | 5.1* | 0.1 | -1.6 | 0.2 | 2.5
CC(=O)N1CCc2c(sc(NC(=O)Cc3ccccc3)c2C(N)=O)C1 | 1.2 | 5.3* | -0.1 | 2.9 | 0.2 | 0.4
C#CCn1c(=NC(=O)CN2C(=O)CCC2=O)sc2c(C)cc(C)cc21 | -2.8 | 7.2* | 0.0 | 3.1 | 0.1 | 0.1
O=C(Nc1ccccc1NC(=O)c1cc2ccccc2o1)c1ccccn1 | -3.8 | 0.4 | -0.1 | -3.2 | x | x
CCc1ccc2nc(SCC(=O)OC)c(C#N)cc2c1 | -61.2 | 0.7 | 0.0 | 5.0 | x | x
O=C(NCCc1ccc(O)cc1)c1cnc(-c2ccccc2)s1 | -18.5 | 0.8 | 0.2 | 14.6 | x | x
COc1ccc(CCN2C(=O)NC(NC(C)=O)(C(F)(F)F)C2=O)cc1OC (stereo not drawn) | 3.3 | 5.0* | 0.4 | 12.4 | -0.2 | -9.1
CCOCCCNCC(=O)Nc1ccc(N2CCCC2)cc1 | -51.1 | 1.5 | 0.1 | 12.7 | x | x
Cc1cccc(C2N(Cc3ccccc3)CCCN2Cc2ccccc2)n1 | -6.4 | 5.4* | -0.2 | 3.8 | 0.5 | -3.5
COc1ccc(-c2noc(C(C)c3ccc([N+](=O)[O-])cc3)n2)cc1 (stereo not drawn) | -4.9 | 5.1* | 0.1 | 4.4 | -0.2 | 1.1
O=C(Nc1ccccc1F)c1ccccc1NS(=O)(=O)c1ccc(F)c(F)c1 | 24.1 | 1.7 | -0.1 | 5.1 | x | x
CCOc1ccc(NC(=O)CSc2nc3ccsc3c(=O)n2CC2CCC(C(=O)O)CC2)cc1 (stereo not drawn) | 7.2 | 0.1 | 0.9 | 3.8 | x | x
CCCCc1ccc(C2=N/C(=C\c3ccccc3)C(=O)O2)cc1 | -1.8 | 6.4* | 0.0 | 0.9 | -0.5 | -10.0
CCOC(=O)c1cc(C(=O)NNC(=O)/C=C/C(=O)O)c(C)nc1C | -2.3 | 5.3* | -0.1 | 5.6 | 0.5 | -5.2
Cc1ccc(NC(=O)COC(=O)CCc2ccco2)cc1C | 4.5 | 6.3* | 0.2 | -10.0 | 0.1 | 4.3
CC1=C(c2ccc(C)cc2)S(=O)(=O)N=C1Nc1ccc(C)cc1 | -75.6 | 0.3 | 0.0 | -7.1 | x | x
O=C(CSc1nc2ncccc2[nH]1)Nc1ccc(F)c(Cl)c1 | 3.7 | 7.2* | -0.2 | 6.8 | 0.1 | 0.1
Cc1ccccc1CNC(=O)CN(c1cccc([N+](=O)[O-])c1)S(C)(=O)=O | 1.8 | 6.4* | -0.2 | 5.7 | 0.2 | -13.0
Cc1ccc2nc(-c3ccccn3)cc(C(=O)Nc3ccc([N+](=O)[O-])cn3)c2c1 | 3.1 | 14.7* | -0.2 | -1.8 | -0.1 | 2.7
COc1ccc(N2C(=O)C3CCCN3C2c2ccccc2OC)cc1 (stereo not drawn) | -7.3 | 6.1* | 0.0 | -13.4 | -0.1 | -8.0
COc1ccc(CCNC(=O)c2csc(Nc3ccc(-n4ccnc4)cc3)n2)cc1 | 58.3* | 6.0* | -0.1 | 3.1 | 0.1 | 30.5*
CCS(=O)(=O)N1CCN(Cc2ccc(OC)c(Br)c2)CC1 | 6.9 | 0.5 | 0.1 | 43.8 | x | x
Cc1ccc(C2CC(c3cccs3)=NN2C(=O)CSc2nnc(CNC(=O)c3cccc([N+](=O)[O-])c3C)n2Cc2ccccc2)cc1 (stereo not drawn) | -14.7 | 0.6 | 0.0 | 1.6 | x | x
SMILES | TEAD-YAP inh | GPR151 activ | FBW7 act | MITF primary | GPR151 confirm | GPR119 counter
CC(C)(C)OC(=O)C(Cl)(C(=O)OC(C)(C)C)c1ncc([N+](=O)[O-])cc1[N+](=O)[O-] | 55.0* | 13.5* | -0.2 | 5.2 | 0.5 | 13.4
CCCc1ccc(C(=O)/C=C/N(C)C)cc1 | -5.3 | 5.7* | -0.1 | -7.1 | -0.7 | -0.7
Cc1c(/C=N/NC(=O)CCc2ccc(S(=O)(=O)N3CCOCC3)cc2)cc(C#N)n1C | 3.7 | 1.6 | 0.0 | 5.8 | x | x
O=C(CSc1nccn1Cc1ccccc1Cl)Nc1ccc(F)cc1 | -8.2 | -0.7 | 0.1 | 23.7 | x | x
CN(C)S(=O)(=O)c1cccc(C(=O)OCC(=O)NC(=O)NC2CCCC2)c1 | 5.1 | 1.4 | 0.1 | 2.0 | x | x
C=CCn1c(SCC(=O)Nc2ccccc2F)nc2sc3c(c2c1=O)CCC(C)C3 (stereo not drawn) | 6.6 | 8.7* | 0.4 | 1.5 | -0.1 | -8.6
COc1ccc(-c2[nH]c(-c3ccc4c(c3)OCO4)nc2-c2ccccc2)cc1 | 1.1 | 0.5 | -0.2 | -3.3 | x | x
O=c1[nH]c(N/N=C/c2cc([N+](=O)[O-])ccc2O)nnc1Cc1ccccc1 | 3.1 | 6.2* | -0.2 | 41.9 | 0.9 | 2.2
CC(=O)OC[C@H]1O[C@@H](n2ccc(=O)[nH]c2=S)C(OC(C)=O)C1OC(C)=O (stereo partly drawn) | -1.3 | 5.9* | -0.1 | -6.5 | -0.1 | -9.5
O=C1CCN(Cc2cccnc2)CCN1Cc1ccc(F)cc1Cl | 8.0 | 0.6 | 0.3 | 13.0 | x | x
C=CCOc1ccc(/C(O)=C2/C(=O)C(=O)N(CCN(CC)CC)C2c2ccc(C)cc2)c(C)c1 (stereo not drawn) | 4.6 | 7.1* | 0.1 | -6.9 | -0.2 | -3.3
CC1(C)CC(=O)C2=C(C1)OC1=C(C(=O)CC(C)(C)C1)C2c1cc(Cl)cc(Cl)c1OCc1ccc(Cl)cc1Cl | 7.8 | 5.5* | 0.1 | -8.9 | 0.2 | 11.1
OCc1cccc(-c2cnc3ccc(NCc4ccco4)nn23)c1 | 5.2 | 0.5 | 0.1 | 4.1 | x | x
COCCOC(=O)C1=C(C)NC2=C(C(=O)CC(c3cccs3)C2)C1c1ccsc1 (stereo not drawn) | -6.9 | 1.2 | 0.5 | -2.9 | x | x
COc1ccc(Nc2nc(NCc3cccc(C(F)(F)F)c3)c3cc(OC)c(OC)cc3n2)cc1 | 16.7 | 1.7 | -0.2 | 7.8 | x | x
c1ccc(CN2CCC(N3CCN(Cc4ccccn4)CC3)CC2)cc1 | 3.8 | -1.9 | 0.7 | 40.2 | x | x
O=C(CN1CCN(Cc2ccccc2)CC1)NCC1COc2ccccc2O1 (stereo not drawn) | 4.0 | 9.2* | -0.1 | -8.2 | -0.4 | -8.2
CCOc1ccc(CN2CCN(Cc3ccc(OC)c(OC)c3)CC2)cc1 | 25.5 | 2.4 | -0.2 | 47.4 | x | x
CCOc1ccc(NCC(=O)N/N=C/c2ccccc2O)cc1 | 5.2 | 5.4* | 0.1 | 10.1 | 0.7 | -15.9
CC(=O)c1cccc(NC(=O)c2cnn3ccccc23)c1 | 5.4 | -2.8 | -0.1 | 6.4 | x | x
O=C(c1cncs1)N1CCC(CO)(Cc2ccccc2C(F)(F)F)CC1 | 7.6 | -0.2 | -0.1 | 8.2 | x | x
Cc1ccc(C(=O)Nc2ccc(N(C)C)c3ccccc23)cc1 | -15.6 | -1.3 | 0.1 | 16.8 | x | x
